From PubChem BioAssay (NCATS)
Records with an inconclusive call do not appear. A number with no mark means an inactive call. Active and inactive are the calls of the source. Calls follow the shape of the dose curve; as a rule, active = well fitted inhibition curve with a large enough effect; inconclusive = small, poorly fitted or top-dose-only effect; inactive = flat fitted curve, though single readings scatter.

Test system: CP203
Test: qHTS profiling for inhibitors of Plasmodium falciparum proliferation (AID 504749); also: nearly all actives have a fitted effect of over 60% in size;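 as to activity, negative = inhibition: 0% = DMSO vehicle and full inhibition = artemisinin control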
Conditions: P. falciparum in erythrocytes, SYBR Green DNA, 72 h; series mostly up to 28.7 µM; activity, negative = inhibition: at the top concentration
Description: NIH National Institute of Allergy and Infectious Diseases [NIAID] NIH Chemical Genomics Center [NCGC] MLPCN Grant: None Assay Provider: Xinzhuan Su, NIAID NCGC Assay Overview: Plasmodium falciparum is a virulent malarial parasite that kills 1-2 million people worldwide each year. Transmitted by mosquitoes, the sporozoite form of the parasite enters the blood stream to infect hepatocytes, where they become merozoites that infect red blood cells (erythrocytes). Within erythrocytes, merozoites begin a […] cycle of growth and division, after which the parasite is released to infect new red blood cells. Gametocytes, which form within erythrocytes as well, circulate in the bloodstream and are ingested by the mosquito, thereby completing the life cycle. To profile malarial isolates for differential chemical responses and to identify inhibitors of malarial growth, an assay that measures P. falciparum growth and replication within erythrocytes was employed. This assay uses a DNA binding fluorescent dye (SYBR Green) to detect parasite DNA following cell lysis. Because mature erythrocytes lack DNA, only Plasmodium-derived DNA is detected.
NCGC Assay Protocol Summary: The SYBR Green viability assay was adapted from a method described previously (Plouffe et al., 2008). For screening 3 ul culture medium was dispensed into 1536 well black clear bottom plates (Aurora Biotechnologies) using a Multidrop Combi (Thermo Fisher Scientific Inc.), 23 nL compounds in DMSO were added by a pin tool (Kalypsys), and 5 ul of erythrocytes infected with P. falciparum (0.3% parasitemia, 2.5% hematocrit final concentration) were added. The plates were incubated at 37 C in a humidified incubator in 5% CO2 for 72 h, and 2 ul lysis buffer (20 mM Tris HCl, 10 mM EDTA, 0.16% saponin, 1.6% triton X, 10X SYBR Green I supplied as 10,000X […] by Invitrogen) was added to each well. The plates were mixed for 25 sec with gentle shaking and incubated overnight at room temperature in the dark. The following morning, fluorescence intensity at 485(14) nm excitation and 535(25) nm emission wavelengths was measured on an EnVision (Perkin Elmer) plate reader. Plate reads were normalized relative to the control inhibitor (0.29 uM artemisinin) and vehicle (DMSO) wells present on each plate and then corrected by an algorithm using vehicle-only control plates at the beginning and end of the compound plate stack.
Potency is read from the fitted curve at half-maximal effect.

Row | SMILES | activity, negative = inhibition | Potency
1 | O=C(O)/C=C/C(O)c1ccc(Cl)cc1 (stereo not given) | 10.1% | –
2 | Clc1ccccc1-c1nc(-c2ccncc2)no1 | -0.378% | –
3 | O=C(O)[C@H](CC(=O)N1C[C@H]2CCCC[C@H]2C1)Cc1ccccc1 | 6.55% | –
4 | C=CC(N)CCC(=O)O (stereo not given) | -1.03% | –
5 | Cc1ccc(O)c(-n2nc3ccccc3n2)c1 | 14% | –
6 | COc1cc(/C=C/C(=O)N2CCN(CC(=O)N3CCCC3)CC2)cc(OC)c1OC | 7.9% | –
7 | c1ccc2sc(SSc3nc4ccccc4s3)nc2c1 | -11.1% | –
8 | Nc1cc(-c2ccncc2)c[nH]c1=O | -6.71% | –
9 | O=C(Nc1ccc(C(=O)O)c(O)c1)c1ccccc1 | 4.37% | –
10 | COc1cc2c3cc1Oc1cc(ccc1O)C[C@@H]1c4c(cc(OC)c(O)c4Oc4ccc(cc4)C[C@@H]3N(C)CC2)CC[N+]1(C)C | -1.48% | –
11 | CN1CCN(c2cc3c(nn2)Oc2ccccc2N3C)CC1 | 5.5% | –
12 | O=C(/C=C/c1ccccc1)NCCO | -0.173% | –
13 | Cc1cc(O)c2ccccc2c1O | -14.2% | –
14 | [O-][n+]1ccccc1SSc1cccc[n+]1[O-] | – | 1.35 µM (active)
15 | Cc1ccc(C(=O)c2ccc(CC(=O)O)n2C)cc1 | 2.78% [at 12.8 µM] | –
16 | CCOC(=O)c1ccccc1O | -4.08% | –
17 | Cc1nc2ccccc2n1Cc1ccc(Cl)cc1 | -9.04% | –
18 | c1ccc2sc(SN3CCOCC3)nc2c1 | -2.95% | –
19 | O=C(OCc1ccccc1)c1ccccc1 | 14.7% | –
20 | CC(=O)[C@]1(O)Cc2c(O)c3c(c(O)c2[C@@H](O[C@H]2C[C@H](N)[C@H](O)[C@H](C)O2)C1)C(=O)c1c(O)cccc1C3=O | – | 9.53 µM (active)

Row | SMILES | activity, negative = inhibition | Potency
21 | CC(N)C(=O)OC(C)(C)Cc1ccc(Cl)cc1 (stereo not given) | – | 12 µM (active)
22 | COc1cc(CNC(=O)CCCC/C=C/C(C)C)ccc1O | 3.63% | –
23 | O=C(O)Cc1ccc(-c2ccccc2)cc1 | 4.91% [at 12.8 µM] | –
24 | CC1(C)S[C@@H]2[C@H](NC(=O)[C@H](NC(=O)N3CCN(S(C)(=O)=O)C3=O)c3ccccc3)C(=O)N2[C@H]1C(=O)O | 0.93% | –
25 | C=CCN1C(=O)C(CC(C)C)NC1=S (stereo not given) | – | inactive
26 | CCOc1ccc2nc(S(N)(=O)=O)sc2c1 | -11.8% | –
27 | CN1[C@@H]2CC[C@H]1CC(OC(=O)C(CO)c1ccccc1)C2 (stereo not given in full) | 1.43% | –
28 | CCCCCCCCCCCCCCCCCC(=O)O | -2.17% | –
29 | CCCC(=O)OC[C@@H](OC(=O)CCC)[C@@H](OC(=O)CCC)[C@H](Cn1c2nc(=O)[nH]c(=O)c-2nc2cc(C)c(C)cc21)OC(=O)CCC | -0.842% | –
30 | Cc1[nH]cnc1CN1CCc2c(c3ccccc3n2C)C1=O | -8.38% | –
31 | N=c1ccn2c(n1)O[C@H]1[C@H](O)[C@@H](CO)O[C@H]12 | -3.16% | –
32 | CCCCCCOc1ccccc1C(N)=O | -1.5% | –
33 | C[S+](CC[C@H](N)C(=O)O)C[C@H]1O[C@@H](n2cnc3c(N)ncnc32)[C@H](O)[C@@H]1O (stereo not given in full) | 2.34% | –
34 | O=C(O)c1ccccc1Nc1cccc(C(F)(F)F)c1 | 4.92% | –
35 | C=CCCCCCCCCC(=O)O | 0.123% | –
36 | Cc1ccccc1CNc1ncnc2c1ncn2C1OC(CO)C(O)C1O (stereo not given) | -10% | –
37 | CCCSc1ccc2nc(NC(=O)OC)[nH]c2c1 | -9.39% [at 12.8 µM] | –
38 | CCCCCCCCCCCC(=O)[O][Sn]([CH2]CCC)([CH2]CCC)[O]C(=O)CCCCCCCCCCC | -1.44% | –
39 | CC1OC1P(=O)(O)O (stereo not given) | 16.7% | –
40 | O=C(CCN1CCN(CCO)CC1)N1c2ccccc2Sc2ccc(C(F)(F)F)cc21 | -16.3% | –
